From PubChem BioAssay (NCI)
Where “and” joins values, the source holds several entries; their conditions need not be identical. Equal entries are not always repeated. This is part of a sample that, as a whole, favours compounds with a hit. Of some 83,000 tested, about 20% had one in any assay.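 Activity criterion: percent growth below 10, measured after cells in 96-well plates were exposed to a single compound concentration for 48 hours.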

Tests used:
Assay in all cases: NCI-60 one-dose screen, 48 h (100 = growth as untreated, 0 = no growth, -100 = all killed)
Conditions in all cases: 10 µM unless noted
EKVX NSCLC = test system: EKVX NSCLC
SN12C renal = test system: SN12C renal
UO-31 renal = test system: UO-31 renal
TK-10 renal = test system: TK-10 renal
ACHN renal = test system: ACHN renal
CAKI-1 renal = test system: CAKI-1 renal
A498 renal = test system: A498 renal
MOLT-4 leukemia = test system: MOLT-4 leukemia
SR leukemia = test system: SR leukemia
RPMI-8226 leukemia = test system: RPMI-8226 leukemia
OVCAR-8 ovarian = test system: OVCAR-8 ovarian
OVCAR-5 ovarian = test system: OVCAR-5 ovarian
OVCAR-4 ovarian = test system: OVCAR-4 ovarian
IGROV1 ovarian = test system: IGROV1 ovarian
OVCAR-3 ovarian = test system: OVCAR-3 ovarian
HS 578T breast = test system: HS 578T breast
NCI/ADR-RES ovarian = test system: NCI/ADR-RES ovarian
CCRF-CEM leukemia = test system: CCRF-CEM leukemia
SK-OV-3 ovarian = test system: SK-OV-3 ovarian

Measured: growth

CCOC(=O)C(N)Cc1cc(I)c(O)c(I)c1 (stereo not given)
inactive: EKVX NSCLC 101% and 113% | SN12C renal 103% and 98.7% | UO-31 renal 81.6% and 78.6% | TK-10 renal 120% and 107% | ACHN renal 106% and 96% | CAKI-1 renal 91.6% and 89.2% | A498 renal 103% | MOLT-4 leukemia 102% and 112% | SR leukemia 89.3% and 104% | RPMI-8226 leukemia 96.4% and 107% | OVCAR-8 ovarian 110% and 104% | OVCAR-5 ovarian 109% and 107% | OVCAR-4 ovarian 108% and 107% | IGROV1 ovarian 115% and 104% | OVCAR-3 ovarian 113% and 102% | HS 578T breast 107% | NCI/ADR-RES ovarian 98.8% and 101%

Clc1ccc2c(c1)N(C1CCCN(Cc3ccccc3)C1)c1ccccc1S2 (stereo not given)
inactive: EKVX NSCLC 74.4% | SN12C renal 39.7% | UO-31 renal 66.7% | TK-10 renal 98.6% | ACHN renal 52.5% | CAKI-1 renal 48.7% | CCRF-CEM leukemia 39.7% | MOLT-4 leukemia 70.3% | SR leukemia 16.1% | RPMI-8226 leukemia 25.9% | OVCAR-8 ovarian 37.9% | OVCAR-5 ovarian 73.4% | OVCAR-4 ovarian 79.9% | SK-OV-3 ovarian 26.8% | IGROV1 ovarian 43.8% | OVCAR-3 ovarian 53.3% | HS 578T breast 14.4% | NCI/ADR-RES ovarian 24.8%

CCOC(=O)C1=C(C)NC(C)=C(C(=O)OCC)C1
inactive: EKVX NSCLC 109% | SN12C renal 94.7% and 109% | TK-10 renal 107% and 101% | ACHN renal 109% and 105% | CAKI-1 renal 113% and 97.6% | CCRF-CEM leukemia 86.9% and 56% | MOLT-4 leukemia 134% and 101% | SR leukemia 101% and 105% | RPMI-8226 leukemia 92.6% and 99.2% | OVCAR-8 ovarian 121% and 96.9% | OVCAR-5 ovarian 104% and 92.4% | OVCAR-4 ovarian 101% and 90.2% | SK-OV-3 ovarian 105% and 112% | IGROV1 ovarian 100% and 112% | OVCAR-3 ovarian 102% and 114% | HS 578T breast 101% and 94% | NCI/ADR-RES ovarian 114% and 105%

COC(=O)c1ccccc1Cl
inactive: EKVX NSCLC 99.9% | SN12C renal 105% | UO-31 renal 93.8% | TK-10 renal 97.1% | ACHN renal 106% | CAKI-1 renal 99.6% | A498 renal 88.8% | MOLT-4 leukemia 105% | SR leukemia 96.4% | RPMI-8226 leukemia 113% | OVCAR-8 ovarian 102% | OVCAR-5 ovarian 106% | OVCAR-4 ovarian 103% | SK-OV-3 ovarian 105% | IGROV1 ovarian 105% | OVCAR-3 ovarian 105% | HS 578T breast 108% | NCI/ADR-RES ovarian 109%

CCOC(=O)c1ccc(C(=N)N)cc1
inactive: EKVX NSCLC 103% | SN12C renal 117% | UO-31 renal 91.8% | TK-10 renal 105% | ACHN renal 126% | CAKI-1 renal 97.6% | A498 renal 98.6% | CCRF-CEM leukemia 103% | MOLT-4 leukemia 109% | SR leukemia 103% | RPMI-8226 leukemia 89.7% | OVCAR-8 ovarian 105% | OVCAR-5 ovarian 120% | OVCAR-4 ovarian 107% | SK-OV-3 ovarian 108% | OVCAR-3 ovarian 102% | HS 578T breast 73.8% | NCI/ADR-RES ovarian 100%

CN(C)C(=N)N=C(N)N
inactive: EKVX NSCLC 113% | SN12C renal 95.3% and 127% | UO-31 renal 91.5% and 106% | TK-10 renal 119% and 149% | ACHN renal 92.8% and 115% | CAKI-1 renal 115% | A498 renal 128% and 106% | CCRF-CEM leukemia 79.9% | MOLT-4 leukemia 95.6% and 131% | SR leukemia 133% | RPMI-8226 leukemia 92.2% | OVCAR-8 ovarian 105% | OVCAR-5 ovarian 115% and 114% | OVCAR-4 ovarian 96.3% and 112% | SK-OV-3 ovarian 106% and 110% | IGROV1 ovarian 98.7% and 128% | OVCAR-3 ovarian 118% and 113% | HS 578T breast 144% | NCI/ADR-RES ovarian 105% and 111%

NNC(=O)Nc1ccccc1
inactive: EKVX NSCLC 96.2% | SN12C renal 101% | UO-31 renal 90% | TK-10 renal 110% | ACHN renal 100% | A498 renal 85.2% | CCRF-CEM leukemia 104% | MOLT-4 leukemia 114% | SR leukemia 96.5% | RPMI-8226 leukemia 106% | OVCAR-8 ovarian 109% | OVCAR-5 ovarian 102% | OVCAR-4 ovarian 104% | SK-OV-3 ovarian 105% | IGROV1 ovarian 102% | OVCAR-3 ovarian 105% | HS 578T breast 105% | NCI/ADR-RES ovarian 105%
